Source: PubChem
4-MU autofl: qHTS Assay for Spectroscopic Profiling in 4-MU Spectral Region. max dye-equivalent concentration, M. AID 589, 2007. actives 11% (n = 59,000). compound autofluorescence, 340/450 nm, 4-MU equivalents; stronger effect = higher value; in the data active = max dye-equivalent concentration above about 10 nM; inconclusive = mostly about 1.1 nM to 9.6 nM
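Intrinsic fluorescence at 340/450 nm (ex/em) was read after 15 min at room temperature in pH 8.0, 100 mM Tris. Each compound concentration expressed as 4-MU-equivalent concentration from a six-point 4-MU standard series on each plate.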
A350 autofl: qHTS Assay for Spectroscopic Profiling in A350 Spectral Region; AID 590, 2007; Compound autofluorescence, 340/450 nm, Alexa 350 dye-equivalents; stronger effect = higher value; max dye-equivalent concentration, M; actives 11% (n = 59,000); in the data active = max dye-equivalent concentration above about 10 nM; inconclusive = mostly about 1.1 nM to 9.6 nM
HSD17B inhib: qHTS Assay for Inhibitors of HSD17B4, hydroxysteroid (17-beta) dehydrogenase 4 | 3-hydroxyacyl-CoA dehydrogenase type-2 (Homo sapiens), Q99714 | recombinant HSD17B10, NADH fluorescence kinetic | Potency, µM (top dose mostly 57.1 µM), without a hit: at the highest dose activity change, negative = inhibition, actives largely listed as inhibitors | actives 7.6% (n = 75,000) | AID 893, 2007;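 also: the protocol describes HADH2 (HSD17B10) and not the HSD17B4 of the title; potency is read from the fitted curve at half-maximal effect; % is scaled to controls: 0 for no effect and ±100 for the full control effect; nearly all actives have a fitted effect of over 70% in size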
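Activity followed as NADH fluorescence increase (ex 360, em 450 nm) every 30 seconds for 4 min, using final 90 uM beta-hydroxybutyryl CoA and 1 mM NAD+. Recombinant His-tagged enzyme, 20 nM, pH 9.0 Tris buffer, 15 min compound preincubation.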
HADH2 inh: qHTS Assay for Inhibitors of HADH2 (Hydroxyacyl-Coenzyme A Dehydrogenase, Type II). 3-hydroxyacyl-CoA dehydrogenase type-2 (Homo sapiens), Q99714. recombinant HADH2, NADH fluorescence, beta-hydroxybutyryl-CoA. Potency, µM (titrated, usually from 57.1 µM), for inactives: at the highest dose activity change, negative = inhibition, actives largely listed as inhibitors. actives 3.4% (n = 73,000); also: potency is read from the fitted curve at half-maximal effect; % is scaled to controls: 0 for no effect and ±100 for the full control effect; nearly all actives have a fitted effect of over 60% in size
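His-tagged recombinant enzyme from E. coli, 20 nM, preincubated 15 min RT with compound; reaction started with 1 mM NAD+ and 90 uM beta-hydroxybutyryl-CoA in 100 mM Tris-HCl pH 9.0. NADH fluorescence (ex 360/em 450) read over 4 min; last-minus-first difference.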
AID923: qHTS Assay for Allosteric/Competitive Inhibitors of Caspase-1: Spectroscopic Profiling in AFC Spectral Region | Potency, µM (titrated, usually from 57.5 µM), inactives show top-dose fluorescence increase, actives largely listed as activators | compound fluorescence, AFC spectral region (405/520 nm) | AID 923, 2007 | actives 1.1% (n = 75,000); also: potency is read from the fitted curve at half-maximal effect; 0% is about no effect
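Titrations up to 57 uM read every 20 sec for 3 min (405/520 nm) with 50 nM caspase 1 and 5 uM Ac-WEHD-AFC, pH 7.5 HEPES buffer. Fluorescence-vs-time intercept gave baseline, scaled against on-plate AFC standard.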
USP2a inh: qHTS Assay for Inhibitors of Ubiquitin-specific Protease USP2a; actives 0.1% (n = 60,000); USP2a enzymatic assay, qHTS inhibition; AID 927, 2007; Potency, µM (doses to about 38.3 µM), for inactives: top-dose activity change, negative = inhibition, hits mostly inhibitors; also: potency is read from the fitted curve at half-maximal effect; nearly all actives have a fitted effect of over 60% in size
Target sequence (O75604 whole entry, looked up): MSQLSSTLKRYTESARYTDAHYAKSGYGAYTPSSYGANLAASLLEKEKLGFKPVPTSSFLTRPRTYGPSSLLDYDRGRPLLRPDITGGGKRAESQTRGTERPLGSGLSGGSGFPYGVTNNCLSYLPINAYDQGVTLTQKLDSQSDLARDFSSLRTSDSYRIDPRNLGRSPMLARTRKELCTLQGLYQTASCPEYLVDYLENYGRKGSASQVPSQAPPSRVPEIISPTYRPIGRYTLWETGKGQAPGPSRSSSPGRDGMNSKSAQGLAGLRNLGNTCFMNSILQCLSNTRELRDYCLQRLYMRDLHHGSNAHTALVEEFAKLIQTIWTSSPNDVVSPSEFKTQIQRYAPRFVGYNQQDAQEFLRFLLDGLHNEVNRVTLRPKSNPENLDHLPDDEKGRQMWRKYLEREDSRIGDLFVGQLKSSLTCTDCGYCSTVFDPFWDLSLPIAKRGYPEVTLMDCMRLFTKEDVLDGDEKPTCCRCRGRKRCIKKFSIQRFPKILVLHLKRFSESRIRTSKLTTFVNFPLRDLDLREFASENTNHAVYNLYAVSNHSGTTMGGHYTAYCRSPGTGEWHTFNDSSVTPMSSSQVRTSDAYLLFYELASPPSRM
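20 nM USP2 core + cpd, 30 min RT; add 20 nM Ub-PLA2/20 uM NBD C6-HPC; read Ex460/Em535 at 0 h and 2.5 h. Normalized to NEM; qHTS curve fit/classification.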
* marks the source's active call; other numbers are inactive results; i = inactive; u = inconclusive; x = no result shown; ! = repeats disagree; [ ] = remark or other dose. A selection: hits, their analogues and other compounds. The true share with any hit is near 13%. Unless noted, calls follow the shape of the dose curve; as a rule, active = well fitted curve in the direction sought with a large enough effect; inconclusive = small, poorly fitted or top-dose-only effect, or another doubt; inactive = no such curve, though single readings can be large; an effect the other way counts as inactive or inconclusive.

SMILES | 4-MU autofl | A350 autofl | HSD17B inhib | HADH2 inh | AID923 | USP2a inh
S=c1nc2ccccc2c2nc(-c3ccccc3)[nH]n12 | 1.5e-08M* | 1.4e-08M* | -23% | u | -1% | 1%
O=C(OCC#CCSc1nnc(-c2cccc3ccccc23)o1)c1cccs1 | u | u | 32µM* | 32µM* | 1% | 0%
CN1CCc2cc(O)c(O)cc2[C@H](c2ccccc2)C1 | i | i | u | u | -1% | -3%
C=CCNS(=O)(=O)c1ncnc2nc[nH]c12 | i | i | 2%[11.4 µM] | -3%[11.4 µM] | -1%[11.5 µM] | x
COc1ccc(NC(=O)c2cc(-c3ccc(OC)c(OC)c3)on2)cc1OC | 1.8e-08M* | 1.6e-08M* | u | -20% | 4% | 6%
Oc1c(C=Nc2cccnc2)sc2ccccc12 | 3.6e-08M* | 4.4e-08M* | x | x | x | x
Cc1ccccc1-c1cc(NCc2cccnc2)ncn1 | i | i | 11% | 1% | 1% | 8%
COc1ccc(N2CCN(C(=O)CC3NC4CCCCC4NC3=O)CC2)cc1 (configuration not stated) | i | i | -4% | -1% | -1% | 5%
O=C1CC[C@@]23/C=C/C(=O)NCCCCNCCCNC(=O)/C=C/c4ccc(c2c4)OC3C1 (some centres not stated) | x | x | 0% | x | 1% | 6%
CCOc1ncccc1C(=O)NCC1COc2ccccc2O1 (configuration not stated) | i | i | -1% | 0% | -3% | 12%
COc1ccccc1CCn1c(=O)c(-c2cc(F)cc(F)c2)nc2cncnc21 | i | i | 25% | 7% | 3% | 106%
Cc1ccc(S(=O)(=O)N[C@@H]2COC(=O)C/C=C\[C@H](C)COC(=O)N[C@@H](C)C(=O)C/C=C\[C@H]2C)cc1 | x | x | 6%[11.4 µM] | -2%[11.4 µM] | 0%[11.5 µM] | x
CCOC(=O)c1oc2nc(C(C)C)c3c(c2c1N)CC(C)(C)OC3 | 6e-07M* | 8.3e-07M* | 16µM* | 91% | 0% | -9%
N#CC1=C(N)C(C#N)(C#N)C2(CCC3(CC2)OCCO3)C2CC3(CC=C12)OCCO3 (configuration not stated) | u | u | u | -13% | 1% | -6%
OCc1ccncc1.OCc1ccncc1.[Cl][Pt]([Cl])([Cl])[Cl] | i | i | u | u | 0%[11.5 µM] | x
Cc1ccc(NC(=O)c2oc3ccc(S(=O)(=O)N4CCOCC4)cc3c2C)cc1C | u | u | 25µM* | 5% | -4% | 22%
[N-]=[N+]=NC[C@@H]1O[C@@H](n2cnc3c(N)ncnc32)[C@@H]2O[C@@H]21 | i | i | -2%[11.4 µM] | 7%[11.4 µM] | 1%[11.5 µM] | x
Cc1ccc2nc(-c3cccc(NC(=O)c4ccc5c(c4)OCCO5)c3)oc2c1 | i | i | 25µM* | u | -2% | 37%
O=C(CSc1ccc2nnc(-c3ccc(F)cc3)n2n1)NCc1ccco1 | 4.5e-08M* | 4.6e-08M* | u | -21% | 0% | 16%
CC(C)CC(=O)Nc1ccccc1N1CCCC1 | i | i | x | x | x | x
CCc1cc2c(nc1CC)CCN(CC/C(C)=N/O[C@@H](C)CN1CCCc3nc(C)c(C)cc31)C2 | x | x | -27%[11.4 µM] | 5%[11.4 µM] | 1%[11.5 µM] | x
Cc1ccc(-c2cccc(NC(=O)C3C(C(=O)O)[C@@H]4C=C[C@H]3C4)c2)o1 (some centres not stated) | i | i | 20µM* | u | 1% | 18%
CCOc1ccc(-c2nn3c(-c4ccccc4)nnc3s2)cc1 | i | i | -18% | u | 1% | -16%
COc1ccc(C2(C)NC(=O)N(Cc3cc(Cl)cc4c3OCOC4)C2=O)cc1OC (configuration not stated) | i | i | 4% | 14% | 0% | 19%
CN1C(=O)CSc2ccc(NC(=O)N3CCN(c4ccccn4)CC3)cc21 | i | i | 32µM* | -4% | 0% | 28%
SMILES | 4-MU autofl | A350 autofl | HSD17B inhib | HADH2 inh | AID923 | USP2a inh
COc1cc(-c2nnc(-c3cccs3)o2)cc(OC)c1OC | u | u | u | 0% | 0% | x
CC(=O)N(CCO)Cc1cc2cc(C)cc(C)c2[nH]c1=O | 1.8e-08M* | 2.6e-08M* | u | 0% | -2% | 2%
CCN(CC)CCN1C(=O)c2oc3ccccc3c(=O)c2C1c1ccc(C)cc1 (configuration not stated) | u | u | 0% | 9% | 0% | 23%
O=C1C2=CC[C@H]3C(=O)N(C4CCCCC4)C(=O)[C@@H]3[C@@H]2[C@H](O)[C@@H]2O[C@H]12 | x | x | -4%[11.4 µM] | -20%[11.4 µM] | 4%[11.5 µM] | x
COC(=O)c1ccc(CSc2nc3scc(-c4cccs4)c3c(=O)[nH]2)o1 | i | i | 20µM* | 10µM* | 3% | 19%
COC(=O)c1c(NC(=O)c2ccc(Br)s2)sc2c1CCC2 | 1.2e-08M* | 1e-08M* | u | u | 8% | 40%
CCOC(=O)c1cccc(S(=O)(=O)N(CCO)Cc2cc3cc(OC)c(OC)cc3[nH]c2=O)c1 | 1.5e-08M* | 1.6e-08M* | -11% | 2% | 0% | x
COc1cc(/C=C(\C#N)C(N)=O)cc(CSc2nc3ccccc3s2)c1O | x | x | u | 13µM* | -1% | x
CC(NC(=O)c1ccccc1)(C(=O)O)C(=O)O | i | i | 6%[11.4 µM] | -8%[11.4 µM] | -2%[11.5 µM] | x
O=C(Nc1ccccc1C(=O)N1CCN(Cc2ccccc2)CC1)c1ccccn1 | x | x | 5% | 6% | -2% | 11%
CCOc1ccc2[nH]c(=O)c(CN(CCOC)C(=O)N3CCOCC3)cc2c1 | 2.5e-07M* | 2.4e-07M* | 25µM* | 7% | 1% | 24%
CC(C(=O)NC1CCCC1)N(C(=O)c1snc(C(N)=O)c1N)c1ccc2c(c1)OCCO2 (configuration not stated) | 1.7e-08M* | 2.4e-08M* | 12% | 19% | 1% | 14%
O=C(c1cccs1)N1CCc2ccccc21 | x | x | -4% | -15% | 1% | -2%
C=CCn1c(COc2ccc(CC)cc2)nnc1SC/C(O)=C(\C#N)c1nc2ccccc2[nH]1 | 1.1e-08M* | 1.4e-08M* | u | u | 8% | 28%
O[C@H](CN1CCN(c2cccc(Cl)c2)CC1)C(c1ccccc1)c1ccccc1 | i | i | 5% | 12% | 0% | 4%
